Results reported in PubChem BioAssay (NCI).
Values joined by “and” are separate entries in the source; they are usually repeats but may differ in a detail not shown here. Equal entries are not always repeated. This is part of a sample that, as a whole, favours compounds with a hit. Of some 79,000 tested, about 15% had one in any assay. No stated cut-off is given here; in the data, active means growth inhibition above about 70%; inactive means the rest.

Assays:
[1] = NCI Yeast Anticancer Drug Screen. Data for the rad50 strain (AID 155);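 further: 0% = growth of vehicle-only cultures of the same strain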; conditions: S. cerevisiae rad50 strain growth inhibition, active compounds read high; at 50.0 µM unless noted
In short: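 DNA repair mutant yeast, compound exposure, growth read-out; inhibition is taken relative to vehicle.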

[2] = NCI Yeast Anticancer Drug Screen. Data for the mec2-1 strain (AID 157); conditions: S. cerevisiae mec2-1 strain, active compounds read high; at 50.0 µM unless noted
In short: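 Using mec2-1 yeast: add compound, measure growth, express inhibition versus vehicle-treated cultures.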

[3] = NCI Yeast Anticancer Drug Screen. Data for the sgs1 mgt1 strain (AID 161);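 further: 0% = growth of cultures given vehicle only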; conditions: S. cerevisiae sgs1 mgt1 strain, active compounds read high; at 50.0 µM unless noted
In short: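 This yeast growth screen uses a strain with defined DNA-repair lesions; compound-treated growth is compared with vehicle-treated growth.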

[4] = NCI Yeast Anticancer Drug Screen. Data for the cln2 rad14 strain (AID 165);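 further: 0% = growth equal to vehicle treated cultures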; conditions: S. cerevisiae cln2 rad14 strain, active compounds read high; at 50.0 µM unless noted
In short: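 Yeast strain cln2 rad14, bearing defects in cell cycle control and DNA repair, serves as the test system; values reflect growth inhibition compared with vehicle.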

[5] = NCI Yeast Anticancer Drug Screen. Data for the bub3 strain (AID 167); conditions: S. cerevisiae bub3 mutant strain, active compounds read high; at 50.0 µM unless noted
In short: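 In this screen, a yeast mutant lacking normal mitotic checkpoint function is challenged with compound. Relative growth versus vehicle gives the inhibition value.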

[6] = NCI Yeast Anticancer Drug Screen. Data for the mlh1 rad18 strain (AID 175); conditions: S. cerevisiae mlh1 rad18 strain growth inhibition, active compounds read high; at 50.0 µM unless noted
In short: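 Steps: expose repair-defective yeast to compound; measure growth; express inhibition against vehicle-treated controls.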

Measured: growth inhibition

C1CSCCSS[C@@H]2CCCCC2SC1 (some centres undefined)
inactive: [1] -12.8% | [2] -25.1% | [3] -0.55% | [4] -11.9% | [5] -12.1% | [6] -17.1%

CSc1ccc(NC(=O)Nc2cc(C)ccc2N=Nc2ccc(C)cc2)cc1
inactive: [1] -1.5% | [2] -2.35% | [3] -4.95% | [4] -9.3% | [5] -4.75% | [6] 17.5%

C1=NC(c2ccccc2)=CN(C2CCCCCCCCCCC2)C1(c1ccccc1)C1CCCCCCCCCCC1 (centres undefined)
inactive: [1] -18.2% | [2] -8.55% | [3] -12% | [4] -19.4% | [5] 12.3% | [6] 13.2%

CCOC(=O)CN(Cn1cncn1)Cn1cncn1
inactive: [1] 26% | [2] 5.55% | [3] 22.2% | [4] -30.2% | [5] -43.4% | [6] 10.8%

CCCSCCC(NC(=O)c1ccccc1)C(=O)O (centres undefined)
inactive: [1] -14.6% | [2] -10% | [3] -10.1% | [4] -12.9% | [5] -15.2% | [6] -26.4%

CNC(=O)C(C)NC(=O)C(Cc1ccccc1)NC(=O)c1ccccc1 (centres undefined)
inactive: [1] -33% | [2] -52.7% | [3] -6.45% | [4] 15.4% | [5] 5.2% | [6] -11.7%

Cc1ccc2c(c1)C(C(=O)N[C@@H]1C(=O)N3[C@@H]1SC(C)(C)[C@@H]3C(=O)O)OCCC2 (some centres undefined)
inactive: [1] -5.1% | [2] -12.3% | [3] 16.2% | [4] 2.45% | [5] 0.65% | [6] -68.4%

O=C(O)Cc1ccc(-c2cn3c(n2)sc2ccccc23)cc1
inactive: [1] 58.1% | [2] 22.3% | [3] 0.05% | [4] 5.45% | [5] 24.8% | [6] 16.4%

O=C1N(Cc2ccccc2)CCN1Cc1ccccc1
inactive: [1] -37.1% | [2] -24.6% | [3] -11.7% | [4] 20.2% | [5] 0.6% | [6] -22.9%

COc1ccc(NC(=O)/C(=N\NC(=O)C[n+]2ccccc2)c2c(O)c3ccc(O)cc3oc2=O)c([N+](=O)[O-])c1
inactive: [1] 26.6% | [2] 47.2% | [3] 29.4% | [4] 7.55% | [5] 39.5% | [6] 39.1%

O=C(NCCOC(=O)OCCNC(=O)NC1CCCCC1)NC1CCCCC1
inactive: [1] -12.8% | [2] -30% | [3] 0.9% | [4] 4.1% | [5] 4.1% | [6] -13.5%

CCOc1ccccc1Nc1ccc(N)cc1S(=O)(=O)O
inactive: [1] 9.45% | [2] 0.85% | [3] -31.5% | [4] -6.2% | [5] 1.35% | [6] -8.05%

COc1ccc(C)cc1NC(=O)Nc1ccccc1F
inactive: [1] 6.9% | [2] 15.2% | [3] 6.15% | [4] 3.3% | [5] -0.4% | [6] 5.15%

CC(=O)Nc1cc(NC(C)=O)c2ccc(=O)[nH]c2c1O
inactive: [1] -2.9% | [2] -3.6% | [3] -3.55% | [4] -8.25% | [5] 15.3% | [6] 5.3%

CC(C(=O)O)N1C(=O)CNC1=O (centres undefined)
inactive: [1] -1.85% | [2] -4.05% | [3] 1.15% | [4] -37.6% | [5] 1.25% | [6] -12.8%

OCC1COCO1 (centres undefined)
inactive: [1] 0.35% | [2] -4.1% | [3] -8.75% | [4] -1.65% | [5] -6.5% | [6] 9.2%

CCN(CC)CCNc1c(OC)c(OC)cc2nccnc12
inactive: [1] 9.85% | [2] 9.7% | [3] 30.9% | [4] 2.85% | [5] 0.2% | [6] -1.75%

ONC(CC(O)(NO)NO)c1ccccc1 (centres undefined)
inactive: [1] -32.7% | [2] -32% | [3] -20.6% | [4] 12.6% | [5] -28.1% | [6] -25.9%

CCOC(=O)CSC#N
inactive: [1] -2.05% | [2] -0.85% | [3] 1.35% | [4] 7.4% | [5] 21.2% | [6] 2.9%

NNC(=S)N/N=C/c1ccc([N+](=O)[O-])s1
inactive: [1] 9.2% | [2] -2.4% | [3] 24.1% | [4] -47.4% | [5] -19.8% | [6] 6.35%

c1ccc2c(c1)ncn2Sn1cnc2ccccc21
inactive: [1] 1.8% and 2.7% | [2] 16.9% and -0.1% | [3] 3.8% and -3.35% | [4] -12.4% and 15.5% | [5] 2.95% and 11.1% | [6] 6.9% and 20.9%

NC(=O)CC[n+]1ccccc1
inactive: [1] 11.1% | [2] -29.3% | [3] 6.5% | [4] 11.7% | [5] -19.4% | [6] 7.2%

OCC(O)COc1ccc(Cl)cc1 (centres undefined)
inactive: [1] -5% | [2] -12.8% | [3] -1.25% | [4] 2.05% | [5] 6.4% | [6] 9%

N#C/C(=C/c1ccccc1)c1ccccc1
inactive: [1] 42.5% | [2] 12.6% | [3] 24.6% | [4] 14.5% | [5] 40.9% | [6] 24.1%

O=C1COC(c2ccccc2O)=NN1Cc1ccccc1
inactive: [1] -14.6% | [2] -0.3% | [3] -5.3% | [4] -4.75% | [5] -8.6% | [6] -1.1%

NCCCCCCCCCCN
inactive: [1] -22.9% | [2] -5.1% | [3] -5.9% | [4] -29.4% | [5] -35.7% | [6] -11.9%

C/C(=N\NS(=O)(=O)c1ccc(C)cc1)c1cccs1
inactive: [1] -3.9% | [2] 7.1% | [3] 6.4% | [4] 4.2% | [5] 10.2% | [6] 12.6%

O=C1C=C(C2=CC(=O)c3cccc(O)c3C2=O)C(=O)c2c(O)cccc21
inactive: [1] -32.5% | [2] -13% | [3] -9.9% | [4] -46% | [5] -8.5% | [6] -4.7%

COc1cccc(OC)c1NC(=O)C(=O)Nn1c(NNC(=O)c2ccncc2)nc2ccccc2c1=O
inactive: [1] 28.6% | [2] 26.5% | [3] 4.65% | [4] -30.1% | [5] 35% | [6] 38.4%

CN(C)C(=S)/N=c1\ssc(=S)n1Cc1cccnc1
inactive: [1] -20.6% | [2] -14.4% | [3] 5.5% | [4] 22.9% | [5] -13.7% | [6] -62.8%

CCN(CC)CCOC(=O)c1cc2ccccc2s1
inactive: [1] 23.2% | [2] 8.85% | [3] 13.1% | [4] 2.85% | [5] -1.35% | [6] 10.4%

CCc1ccc2c(c1)C(=O)c1ccccc1C2=O
inactive: [1] 4% | [2] 21.8% | [3] 11.1% | [4] -9.5% | [5] 25.7% | [6] 26.6%

Cc1ccc(OCCC(=O)N(C)C)cc1
inactive: [1] 5.05% | [2] 2.9% | [3] -8.25% | [4] -10% | [5] 4.2% | [6] 10.9%

CN(C)c1ccc(C2NC(=S)NC3=C2CCCC3)cc1 (centres undefined)
inactive: [1] -15.1% | [2] -15.6% | [3] 5% | [4] -20.6% | [5] 22.8% | [6] 14.6%

CCCCCCCCCCCCCCCCCC(=O)CBr
inactive: [1] 14% | [2] 9.9% | [3] 10.9% | [4] -25.4% | [5] 2.2% | [6] 38.9%

CC1(CI)COC(c2ccccc2)(C2CCCCC2)OC1 (centres undefined)
inactive: [1] 2.95% | [2] -5.15% | [3] 5.2% | [4] 35.3% | [5] -16.2% | [6] 15.9%

O=c1c2ccccc2oc2c(Cl)cc(Cl)cc12
inactive: [1] -0.95% | [2] -0.05% | [3] 9.35% | [4] -10.3% | [5] -6.5% | [6] 0.8%

O=C(/C(=C/c1ccccc1)c1ccccc1)N1c2ccccc2CC1c1c[nH]c2ccccc12 (centres undefined)
inactive: [1] 17.4% | [2] 15.2% | [3] -10.9% | [4] 19.1% | [5] 3.3% | [6] 23.8%

NC(=O)NN(Cc1ccc2c(c1)OCO2)N=O
inactive: [1] -7.25% | [2] -6% | [3] -5.55% | [4] -16.6% | [5] 16.2% | [6] 1.9%
